Several values for one entry are separate records, joined by “and”; a condition that tells them apart may be missing. Identical values can stand only once. Inconclusive results are not listed. More than one record can exist for a structure, and the calls need not agree. Activity calls are given as the source filed them. Unless noted, calls follow the shape of the dose curve; as a rule, active = well fitted curve in the direction sought with a large enough effect; inconclusive = small, poorly fitted or top-dose-only effect, or another doubt; inactive = no such curve, though single readings can be large; an effect the other way counts as inactive or inconclusive.
Key:
[1] = High-throughput drug toxicity screening in the BPDCN cell line Cal-1 (AID 1224825; call rule not given here); conditions: Cal-1 BPDCN cell viability, qHTS; at 45.8 µM (top of the series) unless noted
Method in brief: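 Percent activity derived from CellTiter-Glo luminescence, scaling DMSO to 100% and 9.2 uM final bortezomib to 0%. BPDCN Cal-1 cells (500/well, RPMI plus 10% FBS) incubated with compounds 48 hours at 37C before reading.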

[2] = qHTS assay for measurement of the activity of small molecule inhibitors on Zika virus induced Caspase-3 activity in human iPSC derived neural progenitor cells (hNPCs) (AID 1224857); also: nearly all actives have a fitted effect of over 65% in size; also: potency is read from the fitted curve at half-maximal effect
Method in brief: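 Human iPSC-derived neural progenitor cells pretreated 1 hr with compounds, then infected with Zika virus (2 FFU/cell) for 6 hours at 37 C. Caspase-3/7 measured by Caspase-Glo luminescence; % inhibition calculated from induction scaled to uninfected (0%) and infected (100%) wells.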

[3] = qHTS assay for measurement of the activity of small molecule inhibitors on Zika virus induced Caspase-3 activity in human astrocytoma cells (AID 1224859)
Method in brief: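 SNB-19 astrocytoma cells, 250/well, pretreated 1 h with compounds, then Zika virus at 2 FFU/cell for 6 h at 37 C; Caspase-Glo 3/7 luminescence after 30 min; percent inhibition normalised to uninfected and infected controls.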

[4] = qHTS Screen of the MIPE 4.0 Collection Against Ewings Sarcoma (TC71) (AID 1259253); also: nearly all actives have a fitted effect of over 40% in size; also: potency is read from the fitted curve at half-maximal effect
Method in brief: (§1)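 After a 4 h attachment period in RPMI/5% FBS, cells were pin-dosed with test compounds; DMSO served as negative and 9.2 uM bortezomib (final) as positive control. Luminescent CellTiter-Glo signal at 48 h defined viability.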

[5] = qHTS Screen of the MIPE 4.0 Collection Against Ewings Sarcoma (EW8) (AID 1259255); also: nearly all actives have a fitted effect of over 35% in size; also: potency is read from the fitted curve at half-maximal effect
Method in brief: as §1

[6] = qHTS assay to identify small molecule inhibitors of chordoma cells - UCH-1 (AID 1259355); also: nearly all actives have a fitted effect of over 55% in size
Method in brief: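 800 cells/well, overnight attach; compounds pinned at 15 concs, then auranofin/camptothecin/doxorubicin/rubitecan/topotecan combo added; 48hr 37 C, 5% CO2; CellTiter-Glo, 30min RT, luminescence.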

[7] = qHTS assay to identify small molecule inhibitors of chordoma cells - UCH-2 (AID 1259356)
[8] = P-glycoprotein substrates identified in KB-8-5-11 adenocarcinoma cell line, qHTS therapeutic library screen (AID 1346987); conditions: outcome: dose series up to 44.5 µM unless noted; also: nearly all actives have a fitted effect of over 65% in size; also: potency is read from the fitted curve at half-maximal effect
Method in brief: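 Human cervical adenocarcinoma KB-8-5-11 cells, selected in colchicine to over-express P-gp and assayed without it, were exposed for 72 h to titrated compounds. An ATP-based luminescent viability signal gave AC50.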

[9] = biological target: Atrial natriuretic peptide receptor 1 (Homo sapiens) (UniProt P16066); assay: Natriuretic polypeptide receptor (hNpr1) antagonism - Pilot screen (AID 1347049; calls by dose curve;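 also: HEK293 cells with hNpr1 and GloSensor cGMP luciferase stimulated by 0.1 nM hNppA; agonist-evoked cGMP luminescence read 20 min after hNppA addition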)
Chain of Atrial natriuretic peptide receptor 1 (Homo sapiens) (P16066 whole entry, looked up): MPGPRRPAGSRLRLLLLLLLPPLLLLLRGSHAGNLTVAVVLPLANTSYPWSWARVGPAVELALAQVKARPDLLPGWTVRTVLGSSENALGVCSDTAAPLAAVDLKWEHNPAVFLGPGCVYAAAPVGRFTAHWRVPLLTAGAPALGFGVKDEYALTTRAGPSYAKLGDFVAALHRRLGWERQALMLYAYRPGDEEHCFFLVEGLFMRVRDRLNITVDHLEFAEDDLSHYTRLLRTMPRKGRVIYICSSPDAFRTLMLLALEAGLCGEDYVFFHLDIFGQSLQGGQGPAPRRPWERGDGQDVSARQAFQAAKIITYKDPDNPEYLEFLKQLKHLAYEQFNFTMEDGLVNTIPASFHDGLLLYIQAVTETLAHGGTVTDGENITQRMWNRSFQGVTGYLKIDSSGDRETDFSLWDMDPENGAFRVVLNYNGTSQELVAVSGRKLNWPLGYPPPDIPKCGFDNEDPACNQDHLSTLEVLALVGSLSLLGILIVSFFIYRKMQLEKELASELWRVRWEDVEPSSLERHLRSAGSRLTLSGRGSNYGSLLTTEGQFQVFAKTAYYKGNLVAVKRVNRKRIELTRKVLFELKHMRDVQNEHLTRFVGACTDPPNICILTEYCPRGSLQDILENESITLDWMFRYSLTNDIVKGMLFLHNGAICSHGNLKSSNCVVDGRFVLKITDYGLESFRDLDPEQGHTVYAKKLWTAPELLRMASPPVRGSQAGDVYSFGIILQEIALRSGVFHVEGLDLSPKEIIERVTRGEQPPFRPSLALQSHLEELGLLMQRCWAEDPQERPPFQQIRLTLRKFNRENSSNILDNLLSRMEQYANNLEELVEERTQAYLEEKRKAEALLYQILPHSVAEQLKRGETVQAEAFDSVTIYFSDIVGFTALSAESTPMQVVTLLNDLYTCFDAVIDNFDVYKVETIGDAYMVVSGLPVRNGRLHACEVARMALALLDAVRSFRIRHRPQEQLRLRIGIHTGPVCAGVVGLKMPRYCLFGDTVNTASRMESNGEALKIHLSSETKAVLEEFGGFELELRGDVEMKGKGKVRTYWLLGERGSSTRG
Method in brief: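 Receptor antagonism read as cGMP-dependent luminescence in hNpr1/pGS-40F HEK293 cells: pre-read after 30 min compound exposure, post-read 20 min after hNppA agonist at 0.1 nM final, all at room temperature, protected from light; A-71915 titration as control.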

[10] = biological target: Atrial natriuretic peptide receptor 2 (Homo sapiens) (UniProt P20594); assay: Natriuretic polypeptide receptor (hNpr2) antagonism - Pilot subtype selectivity assay (AID 1347050; calls by dose curve; also: potency is read from the fitted curve at half-maximal effect)
Chain of Atrial natriuretic peptide receptor 2 (Homo sapiens) (P20594 whole entry, looked up): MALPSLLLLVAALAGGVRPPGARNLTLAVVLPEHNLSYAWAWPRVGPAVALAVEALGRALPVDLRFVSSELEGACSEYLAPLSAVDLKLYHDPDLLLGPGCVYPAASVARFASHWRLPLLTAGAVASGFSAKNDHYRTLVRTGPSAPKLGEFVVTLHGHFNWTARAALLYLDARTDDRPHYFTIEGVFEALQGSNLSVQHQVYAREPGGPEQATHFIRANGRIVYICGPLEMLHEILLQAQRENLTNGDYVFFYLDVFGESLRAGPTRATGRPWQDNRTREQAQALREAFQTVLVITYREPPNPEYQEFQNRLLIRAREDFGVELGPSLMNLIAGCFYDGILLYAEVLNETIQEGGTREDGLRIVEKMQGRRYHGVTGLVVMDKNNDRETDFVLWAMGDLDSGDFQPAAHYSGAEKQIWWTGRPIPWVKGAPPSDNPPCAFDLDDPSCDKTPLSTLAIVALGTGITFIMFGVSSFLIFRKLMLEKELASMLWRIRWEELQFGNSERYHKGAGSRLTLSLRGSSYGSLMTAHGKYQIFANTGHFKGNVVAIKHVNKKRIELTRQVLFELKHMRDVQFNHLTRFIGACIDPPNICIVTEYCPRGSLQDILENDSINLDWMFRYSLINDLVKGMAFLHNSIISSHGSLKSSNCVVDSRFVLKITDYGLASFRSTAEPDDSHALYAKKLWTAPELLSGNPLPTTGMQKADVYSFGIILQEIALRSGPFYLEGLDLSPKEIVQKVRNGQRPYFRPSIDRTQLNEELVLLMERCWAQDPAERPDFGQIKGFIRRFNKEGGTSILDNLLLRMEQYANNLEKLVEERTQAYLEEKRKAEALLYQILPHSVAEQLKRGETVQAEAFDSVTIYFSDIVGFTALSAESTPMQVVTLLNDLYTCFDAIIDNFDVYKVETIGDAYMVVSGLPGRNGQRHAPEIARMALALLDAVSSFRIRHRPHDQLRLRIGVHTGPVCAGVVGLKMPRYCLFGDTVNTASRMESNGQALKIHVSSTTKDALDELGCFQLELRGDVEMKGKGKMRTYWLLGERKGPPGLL
Method in brief: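 Antagonist mode: compounds (LOPAC1280, seven 1:5 dilutions) added 30 min before 1 nM hNppC stimulation of hNpr2-HEK293 cGMP-sensor cells; luminescence read before and 20 min after agonist at ambient temperature.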

[11] = Natriuretic polypeptide receptor (hNpr1) antagonism - Pilot counterscreen GloSensor control cell line (AID 1347045; calls by dose curve)
Method in brief: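 The SNP-driven cGMP luminescence signal (50 uM, 20 min, room temperature) was measured in GloSensor HEK293 control cells. Compounds were tested as a LOPAC titration series and preincubated for 30-50 min.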

[12] = qHTS Screen of the MIPE 4.0 Collection Against Ewings Sarcoma (RDES) (AID 1259252); also: nearly all actives have a fitted effect of over 35% in size; also: potency is read from the fitted curve at half-maximal effect
Method in brief: as §1

[13] = Identifying Small Molecule Inhibitors of Pancreatic Cancer Stem Cells (SN12C, Adherent) (AID 1259358);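 also: cell survival measured after 48 h of compound exposure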
Method in brief: (§2)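 Adherent (2D) versus sphere (3D) formats; spheres generated 14 d in SCM beforehand. Compound transferred by pin tool after 4 h, 48 h incubation, CellTiter-Glo endpoint.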

[14] = Identifying Small Molecule Inhibitors of Pancreatic Cancer Stem Cells (SN12C, Spheroid) (AID 1259360)
Method in brief: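 Spheroids grown 14 days in stem cell media on hydrogel-coated nonadherent plates; 2D lines seeded directly. Compounds added after 4 h attachment, 48 h at 37C, 5% CO2; CellTiter-Glo luminescence normalized to DMSO (no inhibition) and no-cell wells (full inhibition).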

[15] = Identifying Small Molecule Inhibitors of Pancreatic Cancer Stem Cells (A278, Adherent) (AID 1259361);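 also: viability read after 48 h compound exposure; nearly all actives have a fitted effect of over 35% in size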
Method in brief: as §2

[16] = qHTS Screen of the MIPE 4.0 Collection Against Ewings Sarcoma (TC32) (AID 1259256); also: nearly all actives have a fitted effect of over 45% in size
Method in brief: as §1

[17] = Identifying Small Molecule Inhibitors of Pancreatic Cancer Stem Cells (Panc1, Adherent) (AID 1259362); conditions: Potency: viability;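 also: compound exposure lasted 48 h before the viability read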
Method in brief: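 Viability is scored by CellTiter-Glo luminescence 48 h after dosing, expressed as percent activity against vehicle and no-cell references. Spheroid formats rely on cells cultured 14 days in stem cell media beforehand.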

[18] = P-glycoprotein substrates identified in KB-3-1 adenocarcinoma cell line, qHTS therapeutic library screen (AID 1346986); conditions: outcome: dose series up to 44.5 µM unless noted; also: nearly all actives have a fitted effect of over 60% in size
Method in brief: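 Dose-response cytotoxicity, KB-3-1 vs P-gp-high KB-8-5-11, no colchicine in assay medium. Read: CellTiter-Glo at 72 h.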

CS(=O)(=O)Nc1ccc([N+](=O)[O-])cc1Oc1ccccc1
17%: viability (% of control) [1]
inactive: Potency [2] | Potency [3] | Potency [6] | outcome [7] | Potency [8] | Potency [9] | Potency [10]
active: Potency [4] 16.6 µM | Potency [5] 16.6 µM

Cc1ccc(C(=O)Nc2ccc(S(=O)(=O)O)c3cc(S(=O)(=O)O)cc(S(=O)(=O)O)c23)cc1NC(=O)c1cccc(NC(=O)Nc2cccc(C(=O)Nc3cc(C(=O)Nc4ccc(S(=O)(=O)O)c5cc(S(=O)(=O)O)cc(S(=O)(=O)O)c45)ccc3C)c2)c1
102%: viability (% of control) [1]
inactive: Potency [2] | Potency [3] | Potency [4] | Potency [5] | Potency [6] | outcome [7] | Potency [8] | Potency [11] | Potency [9] | Potency [10]

COc1ccc2c(c1)c(CC(=O)O)c(C)n2C(=O)c1ccc(Cl)cc1
104%: viability (% of control) [1]
active: Potency [12] 14.8 µM
inactive: Potency [2] | Potency [3] | Potency [5] | Potency [8] | Potency [11] | Potency [9] | Potency [10]

COc1ccc(CCN(C)CCCC(C#N)(c2ccc(OC)c(OC)c2)C(C)C)cc1OC (stereo unspecified)
inactive: Potency [13] | outcome [14] | IC50 (viability decrease) [15]

Cn1ccc2cc3c(cc21)CCN3C(=O)Nc1cccnc1
inactive: Potency [13] | outcome [14] | IC50 (viability decrease) [15]

CN(C)CCC=C1c2ccccc2C=Cc2ccccc21
67.7%: viability (% of control) [1]
active: Potency [4] 20.9 µM | Potency [5] 16.6 µM | Potency [10] 16.5 µM
inactive: Potency [2] | Potency [6] | outcome [7] | Potency [8] | Potency [11]

CC#C[C@]1(O)CC[C@H]2[C@@H]3CCC4=CC(=O)CCC4=C3[C@@H](c3ccc(N(C)C)cc3)C[C@@]21C
active: Potency [4] 0.264 µM | Potency [5] 0.418 µM
5.97%: viability (% of control) [1]
inactive: Potency [2] | outcome [7] | Potency [9]

COC(=O)Nc1nc2ccc(C(=O)c3cccs3)cc2[nH]1
10.7%: viability (% of control) [1]
active: Potency [4] 0.0118 µM | Potency [5] 0.0047 µM
inactive: Potency [2] | Potency [16] | outcome [7] | Potency [11] | Potency [9]

NS(=O)(=O)c1cc2c(cc1Cl)NCNS2(=O)=O
inactive: Potency [2] | Potency [12] | Potency [4] | Potency [5] | outcome [7] | Potency [11] | Potency [9] | Potency [10]
125%: viability (% of control) [1]

COc1ccccc1OCCNCC(O)COc1cccc2[nH]c3ccccc3c12 (stereo unspecified)
inactive: Potency [2] | Potency [6] | outcome [7] | Potency [8] | Potency [11] | Potency [9] | Potency [10]
89.8%: viability (% of control) [1]

O=C(CCCN1CCC(O)(c2ccc(Cl)cc2)CC1)c1ccc(F)cc1
active: Potency [4] 18.7 µM
inactive: Potency [2] | Potency [6] | outcome [7] | Potency [11] | Potency [9] | Potency [10]
48.3%: viability (% of control) [1]

CN1C2CCC1CC(OC(=O)C(CO)c1ccccc1)C2 (stereo unspecified)
113%: viability (% of control) [1]
inactive: Potency [2] | Potency [8] | Potency [11] | Potency [9] | Potency [10]

CN(C)C(=N)N=C(N)N
99.5%: viability (% of control) [1]
inactive: Potency [2] | Potency [4] | Potency [5] | Potency [6] | outcome [7] | Potency [13] | IC50 (viability decrease) [15] | Potency [17] | outcome [18] inactive [setting not given]

N[C@@H](Cc1c[nH]c2ccc(O)cc12)C(=O)O
35.8%: viability (% of control) [1]
inactive: Potency [2] | Potency [4] | Potency [5] | Potency [6] | outcome [7] | Potency [11] | Potency [9] | Potency [10]

CC(=O)OCC(CCn1cnc2cnc(N)nc21)COC(C)=O
inactive: Potency [2] | Potency [4] | Potency [5] | Potency [16] | Potency [6] | outcome [7] | Potency [8]
106%: viability (% of control) [1]

Cn1c(=O)c2c(ncn2C)n(C)c1=O
inactive: Potency [2] | Potency [5] | outcome [7] | Potency [8] | Potency [10]
116%: viability (% of control) [1]

CNCCCC12CCC(c3ccccc31)c1ccccc12
13.7%: viability (% of control) [1]
inactive: Potency [2] | Potency [6] | outcome [7] | Potency [11] | Potency [9] | Potency [10]
active: Potency [5] 18.7 µM | Potency [8] 20.9 µM

CC(C)NCC(O)c1ccc(O)c(O)c1 (stereo unspecified)
active: Potency [4] 5.9 µM | Potency [5] 20.9 µM
inactive: Potency [2] | Potency [6] | outcome [7] | Potency [8] | Potency [9] | Potency [10]
16%: viability (% of control) [1]

Clc1ccc2nsnc2c1NC1=NCCN1
inactive and 20.9 µM (active): Potency [2]
inactive: Potency [4] | Potency [5] | outcome [7] | Potency [9] | Potency [10]
57%: viability (% of control) [1]

CCC1(C)CC(=O)NC1=O (stereo unspecified)
inactive: Potency [2] | Potency [5] | Potency [6] | outcome [7] | Potency [11] | Potency [9] | Potency [10]
128%: viability (% of control) [1]

CC(C)(Oc1ccc(C2CC2(Cl)Cl)cc1)C(=O)O (stereo unspecified)
active: Potency [5] 7.62 µM
9.42% [at 92.2 µM]: viability (% of control) [1]
inactive: Potency [2] | Potency [6] | outcome [7] | outcome [18] inactive [at 93.4 µM] | Potency [8] | Potency [11] | Potency [9] | Potency [10]
